# The list is not random: actives were taken first. Their share in the collection is about 10%.
# G9a block – qHTS Assay for Inhibitors of Histone Lysine Methyltransferase G9a; AID 504332, 2011; G9a H3K9 monomethylation, AlphaScreen, 2 h; Histone-lysine N-methyltransferase EHMT2 (Homo sapiens), Q96KQ7; Potency, µM (doses to about 102 µM), inactives show at the highest dose activity, negative = inhibition, hits mostly inhibitors; actives 8.8% (n = 350,000); also: % is scaled to controls: 0 for no effect and ±100 for the full control effect; nearly all actives have a fitted effect of over 75% in size
# Target sequence (Q96KQ7 913-1193 limits assumed): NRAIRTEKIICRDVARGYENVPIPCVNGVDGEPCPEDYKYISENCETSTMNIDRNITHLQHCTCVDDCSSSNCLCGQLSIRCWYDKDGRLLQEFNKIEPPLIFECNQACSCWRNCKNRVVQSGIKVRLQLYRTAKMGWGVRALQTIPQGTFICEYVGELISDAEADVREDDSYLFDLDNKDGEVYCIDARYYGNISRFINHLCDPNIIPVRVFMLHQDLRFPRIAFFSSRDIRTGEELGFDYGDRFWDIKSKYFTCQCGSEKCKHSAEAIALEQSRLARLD
#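 AlphaScreen read-out: biotin-H3K9 peptide (500 nM) methylation by 20 nM enzyme with 20 uM SAM, 2 h at room temperature after 15 min compound preincubation; anti-monomethyl H3K9 antibody plus donor/acceptor beads, 10 min dark.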
# HP1b binding inh – HTS for Inhibitors of HP1-beta Chromodomain Interactions with Methylated Histone Tails; AlphaScreen HP1-beta / biotin-H3K9me3 peptide binding; Chromobox protein homolog 1 (Homo sapiens), P83916; Potency, µM (series often up to 114 µM), for the others: at the highest dose activity change, negative = inhibition, most hits filed as inhibitors; actives 0.56% (n = 390,000); AID 540317, 2011; also: nearly all actives have a fitted effect of over 70% in size
# Target sequence (P83916 whole entry, looked up): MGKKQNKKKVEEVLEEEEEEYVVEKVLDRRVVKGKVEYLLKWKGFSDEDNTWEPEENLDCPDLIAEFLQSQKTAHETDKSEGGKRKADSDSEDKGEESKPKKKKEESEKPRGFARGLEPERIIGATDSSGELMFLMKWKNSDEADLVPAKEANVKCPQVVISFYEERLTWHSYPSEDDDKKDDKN
#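 Compound inhibition of the preformed complex between 50 nM HP1-beta and 50 nM biotinylated H3K9me3 peptide was read by AlphaScreen. Buffer was PBS pH 7.4 with 0.01% Tween-20. Incubations ran 30 min at room temperature, with 10 ug/mL donor/acceptor beads.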
# BAZ2B inh – qHTS Assay for Inhibitors of BAZ2B. Bromodomain adjacent to zinc finger domain protein 2B (Homo sapiens), Q9UIF8. AlphaScreen BAZ2B-H3K14Ac peptide displacement. Potency, µM (doses to about 114 µM), without a hit: top-dose activity change, negative = inhibition, hits mostly inhibitors. actives 4.4% (n = 360,000). AID 504333, 2011; also: % is scaled to controls: 0 for no effect and ±100 for the full control effect; nearly all actives have a fitted effect of over 60% in size
#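 BAZ2B 50 nM plus b-H3(5-23)K14Ac 50 nM, PBS pH 7.4/0.01% Tween-20, 30 min RT; compound added (max 110 uM), 30 min RT; streptavidin donor/Ni-chelate acceptor beads 10 ug/mL final, 20 min dark; AlphaScreen read.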
# GLS inhibitor – qHTS for Inhibitors of Glutaminase (GLS); AID 624170, 2012; actives 0.21% (n = 410,000); GLS enzymatic activity, qHTS titration; Potency, µM (series often up to 45.5 µM), for the others: at the top dose activity change, negative = inhibition, actives largely listed as inhibitors; Glutaminase kidney isoform, mitochondrial (Homo sapiens), O94925; also: % is scaled to controls: 0 for no effect and ±100 for the full control effect
#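 hKGA in 45 mM KH2PO4 pH 8.2, 0.02% Tween-20 with pin-transferred compounds; 1 mM L-glutamine (stock) plus glutamate oxidase/HRP/Amplex Red coupling added. Fluorescence read initially and after 30 min at RT.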
# JMJD2A Tudor – qHTS Assay for Inhibitors of JMJD2A-Tudor Domain; AlphaScreen JMJD2A-Tudor / H3K4me3 peptide binding; Potency, µM (titrated, usually from 114 µM), for inactives: at the highest dose activity change, negative = inhibition, hits mostly inhibitors; actives 4.4% (n = 390,000); also: % is scaled to controls: 0 for no effect and ±100 for the full control effect; nearly all actives have a fitted effect of over 50% in size
# L3MBTL1 inh – qHTS Assay for the Inhibitors of L3MBTL1 | AID 485360, 2010 | Potency, µM (titrated, usually from 57.1 µM), inactives show at the highest dose activity, negative = inhibition, most hits filed as inhibitors | AlphaScreen L3MBTL1–H3K9me1 peptide binding | actives 0.66% (n = 230,000); also: % is scaled to controls: 0 for no effect and ±100 for the full control effect; nearly all actives have a fitted effect of over 60% in size
#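 Displacement of a biotinylated histone H3(1-15) peptide monomethylated at Lys9 (75 nM) from L3MBTL1 (50 nM) was measured by AlphaScreen after a 30 min room-temperature compound incubation; cefsulodin titration served as intraplate control.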
# The depositor's hits bear a star; ? = inconclusive; / = no result given; ! = a repeat was not active; [ ] = dose if it differs, or a comment. Calls follow the shape of the dose curve; as a rule, active = well fitted curve in the direction sought with a large enough effect; inconclusive = small, poorly fitted or top-dose-only effect, or another doubt; inactive = no such curve, though single readings can be large; an effect the other way counts as inactive or inconclusive. Potency is read from the fitted curve at half-maximal effect.
SMILES,G9a block,HP1b binding inh,BAZ2B inh,GLS inhibitor,JMJD2A Tudor,L3MBTL1 inh
O=C(CNCc1ccc(Cl)cc1)Nc1cc(S(=O)(=O)N2CCCC2)ccc1Cl,/,?,/,1%,3.5µM*,/
C/C(=N\NC(=O)c1cccc(S(=O)(=O)N2CCCC2)c1)c1cccs1,31%,-10%,-17%,-21%,56µM*,2%
CCOC(=O)c1ccc(OCC2c3cc(OC)c(OC)cc3CCN2C(=O)Cc2ccc(F)cc2)cc1 (stereo not given),-5%[59 µM],11%,?,-9%,-34%,/
CCCCOc1ccc(C(=O)Nc2cccc(-c3nc4cccnc4s3)c2)cc1,-22%[59 µM],6%,-2%,-17%,-12%,/
O=c1cccc2n1Cc1cc3ccccc3nc1-2,45µM*,22%,-27%,5%,-9%,6%
Cc1ccc(-c2csc(N(CCO)CCCn3c(C(F)(F)F)nc4ccccc43)n2)cc1,45µM*,5%,?,1%,-34%,-20%
CCCSc1nc2cc(C)c(C)cc2n1CC(C)O (stereo not given),11µM*,18%,?,6%,-10%,3%
NC(=O)CC(NC(=O)Cc1ccc(Cl)cc1)c1ccc(NC2CCN(Cc3ccccc3)CC2)c([N+](=O)[O-])c1 (stereo not given),?,13%,?,-4%,-29%,-18%
CCN(CC)c1ccc(-c2nc(-c3ccco3)no2)cc1[N+](=O)[O-],-8%[59 µM],34%,-9%,3%,-16%,/
Cc1cccc(-n2c(O)c(C=Nc3ccc(O)cc3)c3ccccc3c2=O)n1,50µM*,10%,?,18%,-24%,-9%
COc1ccc(Cl)cc1NC(=O)CCN1CCN(C)CC1,19%[12.7 µM],5%,?,1%,-17%,/
Cc1cc(C)c(OCCCn2ccnc2)c(C)c1,-12%[59 µM],25%,?,-1%,-24%,4%
O=C1C(NS(=O)(=O)c2ccc(Br)cc2)=C(N2CCCCC2)C(=O)c2ccccc21,8.9µM*,10µM*,5µM*,30%,8.9µM*,/
CCOc1ccccc1NC(=O)c1nn(-c2ccc(C)cc2)c(=O)n(C)c1=O,-2%[59 µM],16%[57 µM],-6%,-13%,-8%,/
CCOC(=O)c1cnc2nc(C)nn2c1N,28µM*,29%,-34%,-15%,-8%,-2%
Cc1ccc(-c2cnc(-c3ccccc3C(=O)O)o2)cc1,50µM*,20%,-16%,-4%,-20%,/
COc1ccc(NC(=O)c2oc3ccccc3c2NC(=O)Cc2coc3cc(C)ccc23)cc1,-4%[59 µM],36%,-7%,-1%,-16%,/
CCOC(=O)C1=C(CN2CCN(c3ccccc3F)CC2)NC(=O)NC1c1ccc(OC)cc1 (stereo not given),-39%[59 µM],16%,?,1%,-35%,/
CCNc1ncc2nc(-c3cccc(C#N)c3)c(=O)n(Cc3cccc(OC)c3)c2n1,10%[0.501 µM],/,/,/,/,/
Cc1cccc(C)c1OCC(=O)N(Cc1ccc(Cl)cc1)CC1CCCO1 (stereo not given),16%[59 µM],54%,42%,-4%,12%,/
Cc1cc(C)c(CSc2nnc(C)n3c2cc2occc23)c(C)c1,?,?,40µM*,1%,?,/
COc1ccccc1N1CCN(C(=O)CSc2nnc(NC(=O)C3CC3)s2)CC1,-7%,39%,6%,21%,1%,0%
Cc1ccc2nc(-c3ccc(N=Nc4cc(S(=O)(=O)O)c5ccccc5c4O)cc3)sc2c1S(=O)(=O)O,/,14µM*,/,/,18µM*,/
CCCCn1c(SCC(=O)c2ccccc2)nc2sc3c(c2c1=O)CCCC3,1%[59 µM],33%,-2%,-15%,-11%,/
Oc1c(C(c2ccc(Cl)cc2)N2CCC3(CC2)OCCO3)sc2nc(-c3ccco3)nn12 (stereo not given),-48%[59 µM],35%,-24%,0%,-3%,/
SMILES,G9a block,HP1b binding inh,BAZ2B inh,GLS inhibitor,JMJD2A Tudor,L3MBTL1 inh
Cc1cc(N2C(=O)c3ccc(C(=O)Nc4ccc(O)cc4C(=O)O)cc3C2=O)no1,50µM*,17%,79µM*,16%,-35%,/
CCC(C)NC(=O)c1c(-c2ccccc2)c(-c2ccccc2)nn(C)c1=O (stereo not given),-34%[59 µM],41%,3%,8%,-1%,/
Cn1cccc1-c1cc2n(n1)CCC(=O)N2CCCC(=O)NCc1cccc(Cl)c1,?,-1%[57 µM],?,-2%,-34%,/
O=S(=O)(NCCSCc1ccc(Cl)cc1Cl)c1ccc2c(c1)OCCO2,24%,2%,1%,-3%,79µM*,8%
COCC1=C(C(=O)OC(C)OC(=O)OC(C)C)N2C(=O)C(NC(=O)/C(=N/OC)c3csc(N)n3)[C@H]2SC1 (stereo not given in full),/,/,/,-2%,/,/
O=C(CN1C(=O)COc2ccc(S(=O)(=O)NC3CCCC3)cc21)Nc1ccc(Cl)cc1,1%[59 µM],19%,-3%,-3%,-11%,/
N#CCc1c(C#N)c(N)nc(N2CCN(c3ccc(F)cc3)CC2)c1C#N,50µM*,13%,13%,27%,?,/
Cc1cccc(N2CCN(C(=O)CN3C(=O)COc4ccc(S(=O)(=O)N5CCC(C)CC5)cc43)CC2C)c1 (stereo not given),8%[59 µM],42%,-16%,19%,-18%,/
O=C(Nc1ccccc1F)c1ccc2ncsc2c1,45µM*,47%,7%,2%,-10%,/
O=C(NCc1ccco1)c1nn2c(C(F)(F)F)cc(-c3cccs3)nc2c1Br,50µM*,18%,?,14%,-26%,/
COc1cccc(CN2CCC(C(=O)N3CCN(Cc4ccc5c(c4)OCO5)CC3)CC2)c1OC,1%,?,-13%,6%,3.2µM*,/
COc1ccccc1OCC(O)CN1CCN(CC(=O)Nc2c(C)cccc2C)CC1 (stereo not given),3%[59 µM],19%,0%,14%,89µM*!,8%
CCn1nnc(NC(=O)CSc2ccc(Cl)cc2)n1,71µM*,-15%,?,?,?,?
CCC/C=C1/CCCOC(C(=O)NCCOC)(C(F)(F)F)C1 (stereo not given),/,10%,/,/,-6%,/
CCN(CC)CCCNC(=O)c1ccc2nc(CCc3ccccc3)oc2c1,-15%[59 µM],20%[57 µM],3%,-10%,-11%,/
COCCCNC(=O)C1CCCN(c2nn3cc(-c4ccc(C)cc4)nc3s2)C1 (stereo not given),-4%[59 µM],2%,-18%,5%,-26%,/
